Conditions in all cases: mRNA level, 48 h; actives raise or lower the signal
Read-out in assay [1]: matrix metalloproteinase-3 (MMP3), MMP3 (gene 4314)
Description: LTEA_HepaRG_MMP3: Life Technologies and Expression Analysis (LTEA) Assay for matrix metalloproteinase-3 (MMP3) using HepaRG (AID 2283519). An outline of the steps:
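Differentiated human HepaRG cells, plated 48 h on collagen I, were exposed in duplicate for 48 h in serum-free induction medium to eight half-log concentrations up to 100 uM in 0.5% DMSO. MMP3 mRNA was quantified by TaqMan qRT-PCR, normalised to ACTB, GAPDH and POLR2A.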

Read-out in assay [2]: Nuclear factor NF-kappa-B p105 subunit (Homo sapiens) (UniProt P19838)
Description: LTEA_HepaRG_NFKB1: Life Technologies and Expression Analysis (LTEA) Assay for Nuclear Factor Kappa B Subunit 1 (NFKB1) using HepaRG (AID 2283521).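 On outcome: TaqMan qRT-PCR transcript normalised to ACTB GAPDH and POLR2A housekeeping genes.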 In outline: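 HepaRG, 48 h exposure; 8-pt half-log series from 100 uM in 0.5% DMSO; duplicates. Readout: NFKB1 mRNA by qRT-PCR (Fluidigm arrays), housekeeping-normalized. Gain/loss fit vs DMSO baseline.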

Read-out in assay [3]: Protein phosphatase 2A (PPP2R4), PTPA (gene 5524)
Briefly: LTEA_HepaRG_PPP2R4: Life Technologies and Expression Analysis (LTEA) Assay for Protein phosphatase 2A (PPP2R4) using HepaRG (AID 2283522). In outline:
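Gene-expression endpoint in HepaRG hepatic cells: 48 h treatment across eight half-log concentrations up to 100 uM in 0.5% DMSO. PPP2R4 mRNA by qRT-PCR, normalized to three endogenous control genes.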

Read-out in assay [4]: Phosphatase and tensin (PTEN), PTEN (gene 5728)
Description: LTEA_HepaRG_PTEN: Life Technologies and Expression Analysis (LTEA) Assay for Phosphatase and tensin (PTEN) using HepaRG (AID 2283523). An outline of the steps:
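Differentiated human HepaRG cells, plated 48 h then switched to serum-free induction medium, were exposed in duplicate for 48 h to eight half-log concentrations up to 100 uM in 0.5% DMSO. PTEN mRNA measured by TaqMan qRT-PCR, normalized to ACTB/GAPDH/POLR2A, bidirectional fit versus DMSO.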

Read-out in assay [5]: solute carrier (SLC22A1), SLC22A1 (gene 6580)
Briefly: LTEA_HepaRG_SLC22A1: Life Technologies and Expression Analysis (LTEA) Assay for solute carrier (SLC22A1) using HepaRG (AID 2283524). In outline: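 Human HepaRG cells were plated 48 h, switched to serum-free induction medium, then exposed in duplicate for 48 h to 8-point half-log series from 100 uM in 0.5% DMSO. SLC22A1 mRNA measured by qRT-PCR, normalized to ACTB/GAPDH/POLR2A, fitted bidirectionally versus DMSO.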

Read-out in assay [6]: Pyruvate Dehydrogenase Kinase 4 (PDK4), PDK4 (gene 5166)
Description: LTEA_HepaRG_PDK4: Life Technologies and Expression Analysis (LTEA) Assay for Pyruvate Dehydrogenase Kinase 4 (PDK4) using HepaRG (AID 2283525). In outline:
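Differentiated human HepaRG cells, pre-cultured 48 h, were exposed in duplicate for 48 h in serum-free induction medium to eight half-log concentrations up to 100 uM in 0.5% DMSO. PDK4 mRNA was quantified by qRT-PCR, normalized to ACTB, GAPDH and POLR2A, bidirectional fitting versus DMSO.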

Read-out in assay [7]: NAD(P)H dehydrogenase [quinone] 1 (NQO1), NQO1 (gene 1728)
Description: LTEA_HepaRG_NQO1: Life Technologies and Expression Analysis (LTEA) Assay for NAD(P)H dehydrogenase [quinone] 1 (NQO1) using HepaRG (AID 2283526). In outline: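 Human HepaRG hepatic cells received chemicals for 48 h in serum-free induction medium with 0.5% DMSO, up to 100 uM. Expression was assessed by TaqMan qRT-PCR against housekeeping controls and fitted bidirectionally against DMSO.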

Read-out in assay [8]: Nuclear factor erythroid 2-related factor 2 (Homo sapiens) (UniProt Q16236)
Description: LTEA_HepaRG_NFE2L2: Life Technologies and Expression Analysis (LTEA) Assay for Nuclear factor erythroid 2-related factor 2 (NFE2L2) Transcription Factor using HepaRG (AID 2283527).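 On outcome: TaqMan qRT-PCR transcript level normalised to ACTB GAPDH and POLR2A housekeeping genes.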 An outline of the steps:
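Differentiated human HepaRG cells in serum-free induction medium were exposed for 48 h to eight concentrations (top 100 uM, half-log dilutions, 0.5% DMSO), in duplicate. NFE2L2 mRNA was quantified by TaqMan qRT-PCR, normalized to ACTB, GAPDH and POLR2A, with bidirectional fitting versus DMSO.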

Read-out in assay [9]: succinate dehydrogenase complex iron sulfur subunit B (SDHB), SDHB (gene 6390)
Briefly: LTEA_HepaRG_SDHB: Life Technologies and Expression Analysis (LTEA) Assay for succinate dehydrogenase complex iron sulfur subunit B (SDHB) using HepaRG (AID 2283528). An outline of the steps:
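Readout is SDHB transcript level by qRT-PCR, normalised to three housekeeping genes and fitted bidirectionally against 0.5% DMSO vehicle. Human HepaRG cells were treated for 48 h at up to 100 uM.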

Read-out in assay [10]: Signal transducer and activator of transcription 3 (Homo sapiens) (UniProt P40763)
Description: LTEA_HepaRG_STAT3: Life Technologies and Expression Analysis (LTEA) Assay for Signal transducer and activator of transcription (STAT3) using HepaRG (AID 2283529). An outline of the steps: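 Differentiated human HepaRG cells in serum-free induction medium were exposed in duplicate for 48 h to eight half-log concentrations up to 100 uM in 0.5% DMSO. STAT3 mRNA was quantified by TaqMan qRT-PCR, normalized to ACTB, GAPDH and POLR2A, and fitted bidirectionally against DMSO.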

Consider 16 compounds from PubChem BioAssay (EPA / NIEHS).

“And” between values parts separate entries of the source, which are not always exact repeats. Equal values may be shown once. More than one record can exist for a structure, and the calls need not agree. The source made the active and inactive calls. How the source made its calls: active means hit-call score of the fitted dose curve at least 0.9, where 1 is the maximum; inactive means score below 0.9.

Chain of Nuclear factor NF-kappa-B p105 subunit (Homo sapiens) (P19838 whole entry, looked up): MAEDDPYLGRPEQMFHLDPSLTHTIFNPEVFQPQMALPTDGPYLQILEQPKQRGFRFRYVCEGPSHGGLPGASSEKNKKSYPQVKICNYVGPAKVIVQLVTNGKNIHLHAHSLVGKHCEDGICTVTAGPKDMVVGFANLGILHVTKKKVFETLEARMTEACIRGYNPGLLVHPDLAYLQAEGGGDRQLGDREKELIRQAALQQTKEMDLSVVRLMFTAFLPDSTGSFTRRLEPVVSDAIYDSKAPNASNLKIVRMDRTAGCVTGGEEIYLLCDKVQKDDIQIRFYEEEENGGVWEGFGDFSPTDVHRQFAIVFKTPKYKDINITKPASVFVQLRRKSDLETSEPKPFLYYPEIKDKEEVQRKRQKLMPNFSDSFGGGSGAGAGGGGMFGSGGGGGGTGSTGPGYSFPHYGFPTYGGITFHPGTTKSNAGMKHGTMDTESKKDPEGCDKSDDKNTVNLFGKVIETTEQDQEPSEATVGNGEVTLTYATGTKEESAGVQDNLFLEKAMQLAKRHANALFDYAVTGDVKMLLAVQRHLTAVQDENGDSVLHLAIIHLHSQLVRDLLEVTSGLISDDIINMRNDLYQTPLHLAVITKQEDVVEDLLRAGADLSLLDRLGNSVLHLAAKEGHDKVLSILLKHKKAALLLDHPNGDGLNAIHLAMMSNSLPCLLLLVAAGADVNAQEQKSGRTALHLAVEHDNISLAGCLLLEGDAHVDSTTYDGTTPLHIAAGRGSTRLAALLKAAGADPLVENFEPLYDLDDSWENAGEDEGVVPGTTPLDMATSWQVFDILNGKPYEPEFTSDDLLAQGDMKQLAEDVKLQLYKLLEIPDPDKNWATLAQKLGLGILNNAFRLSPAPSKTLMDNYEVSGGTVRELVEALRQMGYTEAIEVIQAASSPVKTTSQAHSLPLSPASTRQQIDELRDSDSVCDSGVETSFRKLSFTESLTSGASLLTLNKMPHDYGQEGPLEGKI
Chain of Signal transducer and activator of transcription 3 (Homo sapiens) (P40763 whole entry, looked up): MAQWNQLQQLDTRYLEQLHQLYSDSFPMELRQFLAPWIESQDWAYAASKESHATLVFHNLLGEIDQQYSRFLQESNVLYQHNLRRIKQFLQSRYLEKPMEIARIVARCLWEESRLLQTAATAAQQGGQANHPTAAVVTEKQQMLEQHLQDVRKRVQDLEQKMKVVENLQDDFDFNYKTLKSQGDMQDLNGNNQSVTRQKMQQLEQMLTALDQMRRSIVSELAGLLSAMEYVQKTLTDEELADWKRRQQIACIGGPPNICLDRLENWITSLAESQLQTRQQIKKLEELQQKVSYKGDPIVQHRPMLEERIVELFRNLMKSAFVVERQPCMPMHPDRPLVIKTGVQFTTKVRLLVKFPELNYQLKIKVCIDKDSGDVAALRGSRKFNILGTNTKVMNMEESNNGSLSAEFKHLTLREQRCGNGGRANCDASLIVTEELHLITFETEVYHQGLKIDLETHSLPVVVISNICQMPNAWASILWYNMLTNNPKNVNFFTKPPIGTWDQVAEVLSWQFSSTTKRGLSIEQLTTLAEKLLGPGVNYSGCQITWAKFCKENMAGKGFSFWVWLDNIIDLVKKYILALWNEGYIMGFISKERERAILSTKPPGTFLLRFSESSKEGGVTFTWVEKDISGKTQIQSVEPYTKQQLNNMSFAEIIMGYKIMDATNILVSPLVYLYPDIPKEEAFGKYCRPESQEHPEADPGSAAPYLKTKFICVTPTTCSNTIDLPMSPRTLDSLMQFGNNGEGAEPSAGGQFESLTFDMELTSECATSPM
Chain of Nuclear factor erythroid 2-related factor 2 (Homo sapiens) (Q16236 whole entry, looked up): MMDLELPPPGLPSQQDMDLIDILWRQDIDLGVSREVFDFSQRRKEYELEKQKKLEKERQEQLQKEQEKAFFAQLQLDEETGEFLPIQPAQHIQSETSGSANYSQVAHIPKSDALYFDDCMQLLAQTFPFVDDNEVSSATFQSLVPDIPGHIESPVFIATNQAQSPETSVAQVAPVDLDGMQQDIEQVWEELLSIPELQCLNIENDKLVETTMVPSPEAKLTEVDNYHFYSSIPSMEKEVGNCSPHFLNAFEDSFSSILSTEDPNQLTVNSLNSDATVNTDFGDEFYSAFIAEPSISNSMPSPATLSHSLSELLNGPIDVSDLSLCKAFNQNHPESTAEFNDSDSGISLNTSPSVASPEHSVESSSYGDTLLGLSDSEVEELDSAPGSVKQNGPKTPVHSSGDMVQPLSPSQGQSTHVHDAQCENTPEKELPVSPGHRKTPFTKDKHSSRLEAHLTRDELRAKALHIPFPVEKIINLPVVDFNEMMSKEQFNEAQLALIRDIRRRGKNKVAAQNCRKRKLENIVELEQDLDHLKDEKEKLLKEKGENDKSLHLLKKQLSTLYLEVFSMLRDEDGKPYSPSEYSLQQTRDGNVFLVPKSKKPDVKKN

In general, AC50 refers to the concentration giving half of the maximal activity seen. With `O=C(Nc1ccc2[nH]ccc2c1)c1cc2cc(F)ccc2n1Cc1cccc(F)c1`, the compound was called inactive in assay [1], in assay [2], in [3], in assay [4], in assay [7] and in [9]. In assay [10], the compound was classed as inactive. Moreover, the values for the AC50 in assay [5], in assay [6] and in [8] were 39.5 µM (active), 89.3 µM (active) and 47.1 µM (active), respectively.
`O=C(O)C(F)(F)C(F)(F)C(F)(F)C(F)(F)C(F)(F)C(F)(F)C(F)(F)C(F)(F)C(F)(F)C(F)(F)F`: the result in assay [1], in assay [2], in [3], in assay [4], in [6] and in [7] was inactive. The compound was classed as inactive in [8], in assay [9] and in assay [10].
With `ClCC(Cl)CCl`, the outcome in assay [1], in [3], in [4], in assay [5], in assay [6] and in assay [8] was inactive. For the same compound, the call in assay [9] and in assay [10] was inactive.
Regarding `O=C(O)C(F)(F)C(F)(F)C(F)(F)C(F)(F)C(F)(F)C(F)(F)F`, the compound was called inactive in [1], in [2], in assay [3], in assay [4], in [5] and in assay [7]. The compound was called inactive in assay [8], in [9] and in [10]. Besides, the AC50 in [6] is 35.6 µM (active).
With `C[C@]12CCC(=O)C[C@@H]1CC[C@@H]1[C@@H]2CC[C@]2(C)[C@@H](O)CC[C@@H]12`, the compound was called inactive in assay [1], in [2], in [3], in assay [4], in [5] and in assay [6]. Moreover, the outcome in assay [7], in assay [8], in [9] and in [10] was inactive.
With `COc1cc(-c2ccc(N)c(OC)c2)ccc1N`, the AC50 in assay [1] was 39.3 µM (active) and 2.3 µM (active); in [5], 50 µM (active); in assay [8], 50 µM (active). Also, the compound was called inactive in assay [2], in [3], in [4], in assay [5], in assay [6] and in assay [7]. The outcome in assay [8], in [9] and in [10] was inactive.
`ClC1(Cl)C2(Cl)C3(Cl)C4(Cl)C(Cl)(Cl)C5(Cl)C3(Cl)C1(Cl)C5(Cl)C24Cl` (centres undefined): the outcome in assay [1], in assay [3], in assay [4], in [5], in assay [7] and in assay [8] was inactive. Besides, the call in assay [9] and in [10] was inactive. The AC50 in assay [6] is 16.8 µM (active).
For `CCN1CCC2(CC1)COc1cc3c(cc12)N(C(=O)c1ccc(-c2ccc(-c4nnc(C)o4)cc2C)cc1)CC3`, the AC50 in assay [1] is 46.8 µM (active); in [2], 46.8 µM (active); in assay [3], 21.8 µM (active); in assay [4] it was 22.7 µM (active); in [5], 22.9 µM (active); in assay [6] it was 28.4 µM (active). For the same compound, the results for the AC50 in [9] and in assay [10] were 24.8 µM (active) and 13.7 µM (active), respectively. In addition, the result in assay [7] and in assay [8] was inactive.
`CCOP(=S)(OCC)SCSP(=S)(OCC)OCC`: the result in assay [1], in [2], in assay [3], in assay [4], in assay [5] and in assay [7] was inactive. Moreover, the compound was classed as inactive in [8], in [9] and in [10]. Further, the AC50 in assay [6] is 20.4 µM (active).
For `CC(=O)[O][Hg][c]1ccccc1`, the AC50 in [1] is 50 µM (active); in assay [2], 23.2 µM (active); in assay [3], 28 µM (active); in [4], 69.5 µM (active); in [5], 2.33 µM (active); in assay [6], 13.1 µM (active). The AC50 in assay [7] is 12.3 µM (active); in [8], 23.4 µM (active); in [9], 26.2 µM (active); in [10] it was 17 µM (active).
Consider `Oc1cccc2cccnc12`, for which the outcome in assay [1], in assay [3], in [4], in [5], in [6] and in assay [7] was inactive. The compound was called inactive in [8], in assay [9] and in assay [10].
For the compound `O=[N+]([O-])c1ccc(O)c([N+](=O)[O-])c1`, in [1], the outcome was inactive. Also, the AC50 in assay [2] was 13 µM (active); in assay [3], 13.1 µM (active); in assay [4] it was 31.8 µM (active); in assay [5] it was 25.2 µM (active); in assay [6], 11.8 µM (active); in assay [7] it was 12.7 µM (active). Also, the AC50 in assay [8] is 12.7 µM (active); in assay [9] it was 13 µM (active); in assay [10], 12.8 µM (active).
`CN(C)N=O`: the compound was called inactive in assay [2], in [3], in [4], in [5], in assay [6] and in assay [7]. Also, the compound was classed as inactive in assay [8], in assay [9] and in [10].
Turning to `CCCCCCCCc1ccc(O)cc1`, the compound was called inactive in assay [1], in assay [2], in assay [3], in assay [4], in [5] and in [7]. In addition, the result in assay [8], in assay [9] and in assay [10] was inactive. In addition, in [6], the AC50 is 69.3 µM (active).
On to `O=C(O)C(Cl)(Cl)Cl`, for which the result in assay [1], in assay [3], in assay [4], in assay [5], in assay [6] and in assay [7] was inactive. For the same compound, the result in [8], in assay [9] and in assay [10] was inactive.
With `CCC(=O)C(CC(C)N(C)C)(c1ccccc1)c1ccccc1` (centres undefined), the compound was called inactive in [1], in [3], in assay [4], in [5], in assay [6] and in [7]. In addition, the compound was called inactive in assay [8], in [9] and in [10].
